Measurements as given in PubChem BioAssay (Tox21).
Values without a mark were called inactive. Inconclusive results are not listed. A call without a number means that no potency is given here. The source made the active and inactive calls. Unless noted, calls come from the whole dose curve; as a rule, active = well fitted curve in the direction sought with a large enough effect in the repeat runs; inconclusive = weak or mixed curves; inactive = no such curve, though single readings can be large; an effect the other way counts as inactive or inconclusive.

What was measured:
[1] = qHTS assay for small molecules that induce genotoxicity in human embryonic kidney cells expressing luciferase-tagged ATAD5 (AID 651632); note: nearly all actives have a fitted effect of over 15% in size
Procedure, shortened: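 Luminescent reporter readout, HEK293T ATAD5-luc line: 16 hr drug exposure (37C, 5% CO2) followed by Amplite, 30 min RT.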

[2] = qHTS assay for small molecule agonists of the p53 signaling pathway - cell viability (AID 651633; calls by dose curve; note: nearly all actives have a fitted effect of over 30% in size; note: potency is the fitted concentration of half-maximal effect)
Procedure, shortened: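 p53RE-bla cells, seeded at 4,000 per well and rested 5 h at 37 C/5% CO2, received compounds in DMSO for 16 h at 37 C. CellTiter-Glo was then added, and luminescence was read after 30 min at room temperature to gauge cytotoxicity.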

[3] = qHTS assay for small molecules that induce genotoxicity in human embryonic kidney cells expressing luciferase-tagged ATAD5 - cell viability (AID 651634; calls by dose curve; note: nearly all actives have a fitted effect of over 25% in size; note: potency is the fitted concentration of half-maximal effect)
Procedure, shortened: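 Viability read: CellTiter-Fluor fluorescence, 30 min at 37C. Cells: HEK293T, luciferase-tagged ATAD5. Exposure: 15.5 hr, 37C, 5% CO2, compound or DMSO vehicle.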

[4] = qHTS assay for small molecule disruptors of the mitochondrial membrane potential - cell viability (AID 720634; calls by dose curve;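 note: human HepG2 liver cancer cells; series mostly up to about 83 µM; nearly all actives have a fitted effect of over 20% in size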)
Procedure, shortened: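 HepG2, 1 hr compound, 37 C. ATP luminescence via CellTiter-Glo, 30 min RT, same well as m-MPI.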

[5] = qHTS assay to test for compound auto fluorescence at 590 nm (red) in HepG2 cells (AID 720674)
Procedure, shortened: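 Rose Bengal sodium served as the red fluorophore standard. HepG2 monolayers (overnight attachment, MEM with 10% FBS) were exposed to test compounds for 1 hr at 37 C and read at Ex 540/Em 590 nm.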

[6] = qHTS assay to test for compound auto fluorescence at 535 nm (green) in HepG2 cells (AID 720675)
[7] = qHTS assay to test for compound auto fluorescence at 460 nm (blue) in HEK293 cells (AID 720678)
Procedure, shortened: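 Intrinsic compound fluorescence is recorded in live HEK293 cultures after overnight incubation at 37C, 5% CO2, using excitation 405 nm and emission 460 nm. Values are referenced to triamterene.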

[8] = qHTS assay to test for compound auto fluorescence at 590 nm (red) in HEK293 cells (AID 720679)
Procedure, shortened: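 Red autofluorescence, HEK293 cells: 2,000 cells/well; attach 4-5 hr 37C; add 23 nL cpd or DMSO; incubate o/n 37C 5% CO2; read Ex540/Em590; Rose Bengal sodium reference.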

[9] = qHTS assay to test for compound auto fluorescence at 535 nm (green) in HEK293 cells (AID 720680)
[10] = qHTS assay to test for compound auto fluorescence at 460 nm (blue) in HEK293 cell free culture (AID 720681)
Procedure, shortened: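 Test compounds were pinned into cell-free culture medium (DMEM with 10% FBS) and fluorescence was read directly at Ex/Em 405/460 nm. Signals were expressed as fluorescence equivalents of triamterene, with DMSO vehicle as control.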

[11] = qHTS assay to test for compound auto fluorescence at 535 nm (green) in HEK293 cell free culture (AID 720682)
Procedure, shortened: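 Green-label autofluorescence (485 nm excitation, 535 nm emission) measured on compound added to cell-free culture medium (DMEM, 10% FBS). Output is expressed relative to fluorescein.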

[12] = qHTS assay to test for compound auto fluorescence at 590 nm (red) in HEK293 cell free culture (AID 720683)
Procedure, shortened: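 Tox21 10K library compounds were pinned into cell-free DMEM with 10% FBS and fluorescence was read at excitation 540 nm. Activity is expressed as Rose Bengal sodium equivalency.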

[13] = qHTS assay to test for compound auto fluorescence at 590 nm (red) in HepG2 cell free culture (AID 720684)
Procedure, shortened: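 Measured in medium alone (MEM containing 10% FBS) following pintool addition of compound; emission at 590 nm with 540 nm excitation, referenced to Rose Bengal sodium.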

[14] = qHTS assay to test for compound auto fluorescence at 460 nm (blue) in HepG2 cell free culture (AID 720685)
Procedure, shortened: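 Compound (23 nL) or DMSO pinned into cell-free MEM with 10% FBS; blue fluorescence read at 405/460 nm excitation/emission, expressed as auto-fluorescence equivalency to triamterene.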

[15] = qHTS assay to test for compound auto fluorescence at 535 nm (green) in HepG2 cell free culture (AID 720686)
[16] = qHTS assay to test for compound auto fluorescence at 460 nm (blue) in HepG2 cells (AID 720687)
Procedure, shortened: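 Cells (2,000/well in MEM with 10% FBS) attached overnight at 37 C, then were exposed to compound or DMSO for 1 hr at 37 C, 5% CO2. Fluorescence read at Ex/Em 405/460 nm, expressed as triamterene-equivalent signal.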

[17] = target: Glucocorticoid receptor (Homo sapiens) (UniProt P04150); test: qHTS assay to identify small molecule agonists of the glucocorticoid receptor (GR) signaling pathway (AID 720691; active = well fitted activation curve with a large enough effect in the signal ratio in the repeat runs, not every such curve was filed as active; the % refers to the signal ratio)
Chain of Glucocorticoid receptor (Homo sapiens) (P04150 whole entry, looked up): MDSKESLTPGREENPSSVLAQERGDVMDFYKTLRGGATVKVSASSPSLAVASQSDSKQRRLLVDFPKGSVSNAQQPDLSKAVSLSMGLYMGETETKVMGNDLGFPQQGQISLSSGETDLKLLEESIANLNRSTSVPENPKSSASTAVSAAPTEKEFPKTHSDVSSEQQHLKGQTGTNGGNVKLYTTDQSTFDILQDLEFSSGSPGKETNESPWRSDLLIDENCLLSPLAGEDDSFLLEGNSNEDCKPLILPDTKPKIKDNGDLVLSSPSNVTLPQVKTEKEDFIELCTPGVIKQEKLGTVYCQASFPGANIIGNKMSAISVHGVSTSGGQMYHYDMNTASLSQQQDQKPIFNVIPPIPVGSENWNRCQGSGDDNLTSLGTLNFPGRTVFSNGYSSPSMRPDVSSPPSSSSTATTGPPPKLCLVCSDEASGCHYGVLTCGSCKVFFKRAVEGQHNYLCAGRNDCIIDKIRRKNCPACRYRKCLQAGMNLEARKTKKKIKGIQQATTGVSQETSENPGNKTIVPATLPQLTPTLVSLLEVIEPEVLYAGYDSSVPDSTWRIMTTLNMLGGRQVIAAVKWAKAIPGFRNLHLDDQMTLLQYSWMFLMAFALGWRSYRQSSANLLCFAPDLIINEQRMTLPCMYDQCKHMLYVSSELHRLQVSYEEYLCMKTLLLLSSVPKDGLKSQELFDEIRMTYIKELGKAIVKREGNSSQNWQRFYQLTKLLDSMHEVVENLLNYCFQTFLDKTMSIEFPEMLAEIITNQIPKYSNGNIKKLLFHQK
Procedure, shortened: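 qHTS in GR-bla HeLa cells: 4 h settling at 37 C/5% CO2, 18 h compound incubation at 37 C, 2 h LiveBLAzer B/G FRET substrate at room temperature, fluorescence intensity measured.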

[18] = target: Glucocorticoid receptor (Homo sapiens) (UniProt P04150); test: qHTS assay to identify small molecule antagonists of the glucocorticoid receptor (GR) signaling pathway (AID 720692; active = well fitted inhibition curve with a large enough effect in the signal ratio in the repeat runs, not every such curve was filed as active; the % refers to the signal ratio)
Procedure, shortened: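 Inhibition of glucocorticoid signalling is measured in HeLa cells with a GRE-controlled beta-lactamase reporter; cells are co-treated with compound and 5 nM dexamethasone (final) for 18 h before FRET substrate readout.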

[19] = qHTS assay for small molecule disruptors of the mitochondrial membrane potential (AID 720635)
Procedure, shortened: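 HepG2 cells (2,000/well) attached overnight at 37C, then took compound for 1 hr at 37C, 5% CO2. Mito-MPS dye was added for 30 min; fluorescence was read at 490/535 nm (monomers) and 540/590 nm (aggregates).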

| Compound | Potency [1] | Potency [2] | Potency [3] | Potency [4] | Potency [5] | Potency [6] | Potency [7] | Potency [8] | Potency [9] | Potency [10] | Potency [11] | Potency [12] | Potency [13] | Potency [14] | Potency [15] | Potency [16] | Potency [17] | Potency [18] | Potency [19] |
| --- | --- | --- | --- | --- | --- | --- | --- | --- | --- | --- | --- | --- | --- | --- | --- | --- | --- | --- | --- |
| CNc1ccc([N+](=O)[O-])cc1 | inactive | inactive | 61.3 µM (active) | inactive | inactive | inactive | inactive | inactive | inactive | inactive | inactive | inactive | inactive | inactive | inactive | inactive | – | – | – |
| COC1=C(OC)C(=O)C(CCCCCCCCCCO)=C(C)C1=O | inactive | 29.8 µM (active) | inactive | inactive | inactive | inactive | inactive | – | inactive | inactive | inactive | inactive | inactive | inactive | inactive | inactive | inactive | – | – |
| Cc1ccc(C(C)C)cc2c(C)ccc1-2 | inactive | inactive | inactive | inactive | inactive | inactive | inactive | inactive | inactive | inactive | inactive | inactive | inactive | inactive | – | inactive | inactive | inactive | – |
| O=C(Nc1ccc2c(O)c(N=Nc3ccc(N=Nc4ccc(S(=O)(=O)O)cc4)cc3)c(S(=O)(=O)O)cc2c1)c1ccccc1 | inactive | inactive | 48.6 µM (active) | inactive | inactive | inactive | inactive | – | inactive | inactive | inactive | inactive | inactive | inactive | inactive | inactive | – | – | – |
| C=C(C)c1cccc(C(=C)C)c1 | inactive | inactive | inactive | inactive | inactive | inactive | inactive | – | inactive | inactive | inactive | inactive | inactive | – | inactive | inactive | inactive | inactive | inactive |
| Clc1ccnc(Cl)n1 | inactive | inactive | inactive | inactive | inactive | inactive | inactive | inactive | inactive | inactive | inactive | inactive | inactive | inactive | inactive | – | inactive | inactive | – |
| Cc1ccc(C)cc1 | inactive | inactive | inactive | inactive | inactive | inactive | inactive | – | inactive | inactive | inactive | inactive | inactive | – | inactive | – | inactive | inactive | – |
